Laboratory results published in PubChem BioAssay (NCATS).
Records with an inconclusive call do not appear. The source made the active and inactive calls. Calls follow the shape of the dose curve; as a rule, active = well fitted curve in the direction sought with a large enough effect; inconclusive = small, poorly fitted or top-dose-only effect, or another doubt; inactive = no such curve, though single readings can be large; an effect the other way counts as inactive or inconclusive.

How the values were obtained:
[1] = NS1 protein of Zika virus - qHTS assay to identify small molecule inhibitors in human HEK 293 cells (AID 1347053); also: series mostly up to about 46 µM; nearly all actives have a fitted effect of over 55% in size
Procedure, shortened: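 HEK 293; 20 h pre-culture, 37 C/5% CO2; cpd 1 h pre-infection; ZIKV MR766, MOI = 0.5, 24 h, 37 C; TR-FRET NS1 readout (two anti-NS1 Abs); norm. to no-virus vs infected.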

[2] = qHTS of pediatric cancer cell lines to identify multiple opportunities for drug repurposing: Primary screen for TC32 cells (AID 1347089); also: nearly all actives have a fitted effect of over 60% in size
Procedure, shortened: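 TC32 cells, 500-1,000/well in growth medium, compound-treated 48 h at 37 °C; viability from CellTiter-Glo luminescence. Primary screen: MIPE 11-point (0.78 nM–46 µM final), NPC 8-point (0.59 nM–46 µM final); confirmatory at 11-point dilutions.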

[3] = qHTS of pediatric cancer cell lines to identify multiple opportunities for drug repurposing: Primary screen for DAOY cells (AID 1347090); also: series mostly up to about 46 µM; nearly all actives have a fitted effect of over 55% in size
Procedure, shortened: (§1)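 Eight- or eleven-point concentration series, 48 h treatment at 37 degrees C in growth media; readout CellTiter-Glo luminescence. Potency and efficacy were taken from the concentration-response curves.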

[4] = qHTS of pediatric cancer cell lines to identify multiple opportunities for drug repurposing: Primary screen for SJ-GBM2 cells (AID 1347091)
Procedure, shortened: as §1

[5] = qHTS of pediatric cancer cell lines to identify multiple opportunities for drug repurposing: Primary screen for A673 cells (AID 1347092); also: nearly all actives have a fitted effect of over 45% in size
Procedure, shortened: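 A673 cells (500-1,000 cells/well) were treated 48 hours at 37 degrees C with compounds at 11-point (0.78 nM to 46 µM) or 8-point (0.59 nM to 46 µM) dilutions. Viability read by CellTiter-Glo luminescence; concentration-response curves fitted.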

[6] = qHTS of pediatric cancer cell lines to identify multiple opportunities for drug repurposing: Primary screen for SK-N-MC cells (AID 1347093); also: series mostly up to about 46 µM
Procedure, shortened: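 Metabolically active cells were quantified by ATP-dependent luminescence (CellTiter-Glo, 15 min at room temperature) following 48 h treatment. Cells had been plated at 500-1,000 per well and settled for 5 h beforehand.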

[7] = qHTS of pediatric cancer cell lines to identify multiple opportunities for drug repurposing: Primary screen for BT-37 cells (AID 1347094); also: series mostly up to about 57 µM
Procedure, shortened: (§2)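 Readout: CellTiter-Glo luminescence, 48 h treatment. Controls DMSO (neutral) and bortezomib 2.3 µM final (positive). Potency and efficacy taken from primary-screen concentration-response curves.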

[8] = qHTS of pediatric cancer cell lines to identify multiple opportunities for drug repurposing: Primary screen for NB-EBc1 cells (AID 1347095)
Procedure, shortened: as §2

[9] = qHTS of pediatric cancer cell lines to identify multiple opportunities for drug repurposing: Primary screen for U-2 OS cells (AID 1347096); also: nearly all actives have a fitted effect of over 50% in size
Procedure, shortened: (§3)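 Cells (500-1,000/well) in growth media were settled 5 h at 37 degrees C, then given compounds for 48 h. Viability was read as CellTiter-Glo luminescence. Primary runs used MIPE at 11 points (0.78 nM-46 µM) and NPC at 8 points (0.59 nM-46 µM); follow-ups used 11 points.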

[10] = qHTS of pediatric cancer cell lines to identify multiple opportunities for drug repurposing: Primary screen for Saos-2 cells (AID 1347097); also: nearly all actives have a fitted effect of over 40% in size
Procedure, shortened: as §2

[11] = qHTS of pediatric cancer cell lines to identify multiple opportunities for drug repurposing: Primary screen for SK-N-SH cells (AID 1347098); also: nearly all actives have a fitted effect of over 65% in size
Procedure, shortened: (§4)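 Cells (500-1,000/well) rested 5 h, then received compounds for 48 h; metabolically active cells were measured by CellTiter-Glo luminescence. Final concentrations spanned up to 46 µM (MIPE, 11-point) or 0.59 nM-46 µM (NPC, 8-point) in primary screens, 11-point in follow-ups.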

[12] = qHTS of pediatric cancer cell lines to identify multiple opportunities for drug repurposing: Primary screen for NB1643 cells (AID 1347099); also: nearly all actives have a fitted effect of over 50% in size
Procedure, shortened: as §2

[13] = qHTS of pediatric cancer cell lines to identify multiple opportunities for drug repurposing: Primary screen for LAN-5 cells (AID 1347100)
Procedure, shortened: as §3

[14] = qHTS of pediatric cancer cell lines to identify multiple opportunities for drug repurposing: Primary screen for BT-12 cells (AID 1347101); also: nearly all actives have a fitted effect of over 25% in size
Procedure, shortened: as §4

[15] = qHTS of pediatric cancer cell lines to identify multiple opportunities for drug repurposing: Primary screen for Rh18 cells (AID 1347102); also: nearly all actives have a fitted effect of over 65% in size
Procedure, shortened: as §3

[16] = qHTS of pediatric cancer cell lines to identify multiple opportunities for drug repurposing: Primary screen for OHS-50 cells (AID 1347103); also: nearly all actives have a fitted effect of over 40% in size
Procedure, shortened: as §4

Measured: Potency

Cc1nc([N+](=O)[O-])cn1-c1ccc([N+](=O)[O-])cc1
inactive: all assays above

COCCOCC(OC)OC
inactive: all assays above

C#CC(C)(CC)OC(=O)c1ccccc1C(=O)O (stereo unspecified)
inactive: all assays above

O=c1[nH]c2ccccc2c(=O)n1CCCl
inactive: all assays above

CC(=O)O[C@@H]1CC2C3CCc4cc(OC(=O)c5ccccc5)ccc4C3CCC2(C)[C@H]1OC(C)=O (stereo partly specified)
inactive: all assays above

O=C(Oc1ccccc1)c1ccccc1O
inactive: all assays above

O=C(CO)[C@@H](O)[C@H](O)[C@@H](O)CO
inactive: all assays above

CCCCCCCC(=O)[O-].CCCCCCCC(=O)[O-].[Zn+2]
inactive: all assays above

COCCc1ccc(OCC2CO2)cc1 (stereo unspecified)
inactive: all assays above

Cn1cc(S(C)=O)c(=O)c2ccc(F)cc21 (stereo unspecified)
inactive: all assays above

O=[N+]([O-])c1cncn1CCN1CCOCC1
inactive: all assays above

CC1(C)S[C@@H]2[C@H](NC(=O)C(c3ccccc3)S(=O)(=O)O)C(=O)N2[C@H]1C(=O)O (stereo partly specified)
inactive: all assays above

CSCC[C@H](NC(=O)[C@H](Cc1c[nH]c2ccccc12)NC(=O)CCNC(=O)OC(C)(C)C)C(=O)N[C@@H](CC(=O)O)C(=O)N[C@@H](Cc1ccccc1)C(N)=O
inactive: all assays above

Cc1ccccc1N1CCN(CCc2nnc3n2CCCC3)CC1
inactive: all assays above

CC(C)(C)c1nnc(NS(=O)(=O)c2ccccc2)s1
inactive: all assays above

O=C(CCOCCOCCOCCOCCC(=O)Nc1c(I)cc(I)c(C(=O)O)c1I)Nc1c(I)cc(I)c(C(=O)O)c1I
inactive: all assays above
